Results as given in PubChem BioAssay (NCATS).
Results filed as inconclusive are left out. Where a call stands in place of a potency, no number is given. Active and inactive are the calls of the source. Unless noted, the call rests on the fitted dose curve; in most records, active means well fitted curve in the direction sought with a large enough effect; inconclusive means small, poorly fitted or top-dose-only effect, or another doubt; inactive means no such curve, though single readings can be large; an effect the other way counts as inactive or inconclusive.

What was measured:
[1] = Validation of Assay for Modulators of Lamin A Splicing (AID 1459; active means well fitted curve in the direction sought with a large enough effect in the signal ratio; the % refers to the signal ratio;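 further: cells exposed to compound for two days before reading; ratio rise marks activators and ratio drop marks inhibitors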)
Summary of the method: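 Dual-reporter HeLa S3 line (lamin A-EGFP minigene, DsRed2) treated with compounds 48 hrs, 0.5% DMSO final. Endpoint: EGFP/DsRed2 total intensity ratio from laser-scanning microplate cytometry.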

[2] = molecular target: DNA repair nuclease/redox regulator APEX1 (Homo sapiens) (UniProt P27695); experiment: qHTS Validation Assay for Inhibitors of the Human Apurinic/apyrimidinic Endonuclease 1 (APE1) (AID 1705; further: potency means the concentration at half of the fitted maximal effect)
Sequence of DNA repair nuclease/redox regulator APEX1 (Homo sapiens) (P27695 whole entry, looked up): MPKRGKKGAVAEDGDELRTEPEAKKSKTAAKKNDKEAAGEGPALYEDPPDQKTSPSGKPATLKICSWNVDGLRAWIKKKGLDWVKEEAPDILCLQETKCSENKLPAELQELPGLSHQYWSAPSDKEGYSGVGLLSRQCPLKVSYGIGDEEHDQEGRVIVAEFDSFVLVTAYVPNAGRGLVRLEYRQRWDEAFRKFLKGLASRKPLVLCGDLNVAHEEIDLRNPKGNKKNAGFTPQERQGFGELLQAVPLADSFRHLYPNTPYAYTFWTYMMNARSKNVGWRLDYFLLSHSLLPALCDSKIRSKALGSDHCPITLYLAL
Summary of the method: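 Substrate: 50 nM final fluorophore/quencher THF-abasic duplex. Enzyme preincubated with compounds 15 min, RT. Progress derived from fluorescence difference, third minus first kinetic read.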

[3] = Counterscreen for APE1 Inhibitors: Fluorescent Dye Displacement Validation Assay (AID 1707); further: potency means the concentration at half of the fitted maximal effect
Summary of the method: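 ThO 250 nM + dsDNA 50 nM (THF abasic site, 5'-TAMRA), Tris-HCl pH7.5/50mM NaCl/2 mM MgCl2/0.01% Tween-20; compounds pin-transferred; ex 480/em 540 nm endpoint. Neutral = no compound; no-DNA ThO wells = negative control.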

[4] = qHTS for differential inhibitors of proliferation of Plasmodium falciparum line GB4 (AID 1816); conditions: Potency: Plasmodium falciparum GB4 proliferation inhibition;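 further: parasite growth measured after 72 h incubation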; further: potency means the concentration at half of the fitted maximal effect
[5] = qHTS for differential inhibitors of proliferation of Plasmodium falciparum line 3D7 (AID 1876); further: potency means the concentration at half of the fitted maximal effect
[6] = qHTS for differential inhibitors of proliferation of Plasmodium falciparum line D10 (AID 1877);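 further: parasites grown with compound for 72 h before DNA staining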; further: potency means the concentration at half of the fitted maximal effect
[7] = qHTS for differential inhibitors of proliferation of Plasmodium falciparum line Dd2 (AID 1882); conditions: Potency: Plasmodium falciparum Dd2 proliferation inhibition; further: nearly all actives have a fitted effect of over 65% in size; further: potency means the concentration at half of the fitted maximal effect
Summary of the method: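 Dd2-infected erythrocytes (0.3% parasitemia, 2.5% hematocrit final) incubated with compound 72 h at 37 C, 5% CO2; lysed with saponin/Triton buffer containing SYBR Green I, incubated overnight in the dark, then read by fluorescence (485/535 nm). Normalized to 0.29 uM artemisinin and DMSO.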

[8] = qHTS for differential inhibitors of proliferation of Plasmodium falciparum line W2 (AID 1883); conditions: Potency: Plasmodium falciparum W2 proliferation inhibition;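 further: parasites grown with compound for 72 h before lysis and staining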; further: potency means the concentration at half of the fitted maximal effect
[9] = qHTS for differential inhibitors of proliferation of Plasmodium falciparum line HB3 (AID 1886); conditions: Potency: Plasmodium falciparum HB3 proliferation inhibition;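 further: parasites grown with compound for 72 h before SYBR Green readout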; further: potency means the concentration at half of the fitted maximal effect
[10] = molecular target: Alpha-galactosidase A (Homo sapiens) (UniProt P06280); experiment: Counterscreen for Glucocerebrosidase Inhibitors: qHTS Assay for Human alpha-Galactosidase at pH 4.5 (AID 992)
Sequence of Alpha-galactosidase A (Homo sapiens) (P06280 whole entry, looked up): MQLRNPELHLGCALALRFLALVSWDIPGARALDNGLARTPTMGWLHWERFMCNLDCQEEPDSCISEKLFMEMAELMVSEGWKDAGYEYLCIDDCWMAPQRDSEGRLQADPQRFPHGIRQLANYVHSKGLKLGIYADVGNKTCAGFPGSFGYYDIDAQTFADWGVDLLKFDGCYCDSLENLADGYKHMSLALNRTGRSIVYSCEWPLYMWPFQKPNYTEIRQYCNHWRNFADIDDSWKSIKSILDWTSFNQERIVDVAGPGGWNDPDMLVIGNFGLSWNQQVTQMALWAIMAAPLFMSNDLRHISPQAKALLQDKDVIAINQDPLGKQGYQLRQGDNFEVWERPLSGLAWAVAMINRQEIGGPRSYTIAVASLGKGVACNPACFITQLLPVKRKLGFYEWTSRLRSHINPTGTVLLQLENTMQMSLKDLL
Summary of the method: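 Read-out is 4-methylumbelliferone fluorescence (365 nm excitation, 440 nm emission) after a pH 10 NaOH/glycine stop. Reactions held 2 nM enzyme and 80 uM substrate at pH 4.5 for 20 min at room temperature.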

[11] = molecular target: Alpha-galactosidase (Coffea arabica) (UniProt Q42656); experiment: Counterscreen for Glucocerebrosidase Inhibitors: qHTS Assay for Coffee Bean alpha-Galactosidase at pH 5.9 (AID 998)
Sequence of Alpha-galactosidase (Coffea arabica) (Q42656 whole entry, looked up): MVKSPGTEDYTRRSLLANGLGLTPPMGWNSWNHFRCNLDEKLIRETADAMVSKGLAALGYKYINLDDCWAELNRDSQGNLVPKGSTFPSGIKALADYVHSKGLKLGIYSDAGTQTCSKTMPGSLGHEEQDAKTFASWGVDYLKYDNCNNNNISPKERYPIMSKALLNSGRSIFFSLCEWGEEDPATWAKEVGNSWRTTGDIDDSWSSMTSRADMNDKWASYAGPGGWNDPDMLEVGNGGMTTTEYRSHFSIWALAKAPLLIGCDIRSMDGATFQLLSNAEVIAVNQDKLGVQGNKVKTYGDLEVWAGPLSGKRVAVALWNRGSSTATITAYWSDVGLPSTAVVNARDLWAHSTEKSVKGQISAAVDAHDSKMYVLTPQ
Summary of the method: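 Green coffee bean enzyme (2 nM final) was incubated with compounds (0.7 nM–77 uM) and 4-methylumbelliferyl alpha-D-galactopyranoside (80 uM) in citrate buffer pH 5.9, 20 min at room temperature. High-pH stop; fluorescence 365/440 nm; AC50 from Hill fits.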

[12] = molecular target: Endonuclease 4 (Escherichia coli (strain K12)) (UniProt P0A6C1); experiment: Counterscreen for APE1 Inhibitors: qHTS Validation Assay for Inhibitors of Endonuclease IV (AID 1708); further: potency means the concentration at half of the fitted maximal effect
Summary of the method: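 Concentration-response counterscreen run identically to the APE1 assay: 15 min room-temperature preincubation of 2 nM enzyme with compound, reaction started with 50 nM quenched abasic DNA, progress taken from kinetic fluorescence.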

[13] = qHTS for differential inhibitors of proliferation of Plasmodium falciparum line 7G8 (AID 1815);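 further: parasite growth measured after three days of incubation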; further: potency means the concentration at half of the fitted maximal effect
[14] = qHTS Assay for Modulators of Human Peripheral Myelin Protein 22 (PMP22) Expression/Activity (AID 1967; active means well fitted curve in the direction sought with a large enough effect in the signal ratio; the % refers to the signal ratio)
Summary of the method: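 Engineered MSC80 cells, Pmp22-promoter green and EF-alpha red luciferase reporters; 24h compound treatment at 37 °C. Concentration-response fits on green, red and ratio signals, each overlap-corrected, with %Activity normalized to untreated wells.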

[15] = molecular target: alpha-glucosidase (Oryza sativa, rice) (UniProt Q653V4); experiment: Counterscreen for Glucocerebrosidase Inhibitors: qHTS Assay for Rice alpha-Glucosidase at pH 5.0 (AID 997)
Summary of the method: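 Rice alpha-glucosidase (4 nM final) with 400 uM 4-methylumbelliferyl-alpha-D-glucopyranoside in citrate buffer pH 5.0, 20 min at room temperature, stopped at pH 10; fluorescence 365/440 nm, compounds 0.7 nM–77 uM, AC50 from Hill fits.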

## NC(Cc1cc(O)c(O)cc1O)C(=O)O (stereo not given)
[1]
  outcome: inactive
[2]
  Potency: 0.112 µM (active)
[3]
  Potency: 7.94 µM (active)
[4]
  Potency: inactive
[5]
  Potency: inactive
[6]
  Potency: inactive
[7]
  Potency: inactive
[8]
  Potency: inactive
[9]
  Potency: inactive

## CCCN(CCC)[C@@H]1CCc2cccc(O)c2C1
[10]
  outcome: inactive
[11]
  outcome: inactive
[1]
  outcome: inactive
[2]
  Potency: inactive
[3]
  Potency: inactive
[12]
  Potency: inactive
[13]
  Potency: 3.55 µM (active)
[4]
  Potency: 3.16 µM (active)
[5]
  Potency: 10 µM (active)
[6]
  Potency: 10 µM (active)
[7]
  Potency: 8.91 µM (active)
[8]
  Potency: 2.51 µM (active)
[9]
  Potency: 10 µM (active)

## Clc1cc(I)cc(Cl)c1NC1=NCCN1
[10]
  outcome: inactive
[11]
  outcome: inactive
[1]
  outcome: inactive
[2]
  Potency: inactive
[3]
  Potency: inactive
[7]
  Potency: inactive
[8]
  Potency: 14.1 µM (active)
[14]
  outcome: inactive

## c1ccc2c(N3CCNCC3)cccc2c1
[10]
  outcome: inactive
[11]
  outcome: inactive
[1]
  outcome: inactive
[2]
  Potency: inactive
[3]
  Potency: inactive
[12]
  Potency: inactive
[13]
  Potency: 12.6 µM (active)
[4]
  Potency: 12.6 µM (active)
[6]
  Potency: 10 µM (active)
[7]
  Potency: 11.2 µM (active)
[8]
  Potency: 7.94 µM (active)

## CP(=O)(O)C1=CCNCC1
[10]
  outcome: inactive
[11]
  outcome: inactive
[1]
  outcome: inactive
[3]
  Potency: inactive
[12]
  Potency: inactive
[13]
  Potency: inactive
[4]
  Potency: inactive
[5]
  Potency: inactive
[6]
  Potency: inactive
[7]
  Potency: inactive
[8]
  Potency: inactive
[9]
  Potency: inactive

## Clc1ccc(N2CC3CCC(C2)N3)nn1
[1]
  outcome: inactive
[2]
  Potency: inactive
[3]
  Potency: inactive
[12]
  Potency: inactive
[13]
  Potency: inactive
[5]
  Potency: inactive
[6]
  Potency: inactive
[7]
  Potency: inactive
[9]
  Potency: inactive
[14]
  outcome: inactive

## NC(=O)c1cc(N2CC2)c([N+](=O)[O-])cc1[N+](=O)[O-]
[10]
  outcome: inactive
[15]
  outcome: inactive
[11]
  outcome: inactive
[1]
  outcome: inactive
[3]
  Potency: inactive
[12]
  Potency: inactive
[13]
  Potency: inactive
[5]
  Potency: inactive
[6]
  Potency: inactive
[7]
  Potency: inactive
[9]
  Potency: inactive

## CN(N=O)c1ccc(O)c(O)c1
[10]
  outcome: inactive
[11]
  outcome: inactive
[1]
  outcome: inactive
[2]
  Potency: 0.501 µM (active)
[3]
  Potency: 14.1 µM (active)
[12]
  Potency: 8.91 µM (active)
[13]
  Potency: inactive
[5]
  Potency: inactive
[6]
  Potency: inactive
[7]
  Potency: inactive

## CCN(CC)c1ncnc2c1ncn2[C@@H]1O[C@H](COP(=O)(O)OP(=O)(O)C(Br)(Br)P(=O)(O)O)[C@@H](O)[C@H]1O
[1]
  outcome: inactive
[2]
  Potency: inactive
[3]
  Potency: inactive
[12]
  Potency: inactive
[13]
  Potency: inactive
[4]
  Potency: inactive
[5]
  Potency: inactive
[6]
  Potency: inactive
[7]
  Potency: inactive
[8]
  Potency: inactive
[9]
  Potency: inactive
[14]
  outcome: inactive

## CCCN(CCC)CCc1c[nH]c2ccc(C(N)=O)cc12
[10]
  outcome: inactive
[11]
  outcome: inactive
[1]
  outcome: inactive
[3]
  Potency: inactive
[12]
  Potency: inactive
[13]
  Potency: inactive
[4]
  Potency: inactive
[5]
  Potency: inactive
[6]
  Potency: inactive
[7]
  Potency: inactive
[9]
  Potency: inactive

## C[C@@H]1O[C@H](C[N+](C)(C)C)CS1
[10]
  outcome: inactive
[11]
  outcome: inactive
[1]
  outcome: inactive
[2]
  Potency: inactive
[3]
  Potency: inactive
[12]
  Potency: inactive
[13]
  Potency: inactive
[4]
  Potency: inactive
[5]
  Potency: inactive
[6]
  Potency: inactive
[7]
  Potency: inactive
[8]
  Potency: inactive
[9]
  Potency: inactive
[14]
  outcome: inactive

## CC(N)Cc1c[nH]c2ccc(O)cc12 (stereo not given)
[1]
  outcome: inactive
[2]
  Potency: inactive
[3]
  Potency: inactive
[12]
  Potency: inactive
[13]
  Potency: inactive
[4]
  Potency: inactive
[5]
  Potency: inactive
[6]
  Potency: inactive
[7]
  Potency: inactive
[8]
  Potency: inactive
[9]
  Potency: inactive
[14]
  outcome: inactive

## O=C1CC[C@@]2(O)C3Cc4ccc(O)c5c4C2(CCN3CC2CC2)[C@H]1O5 (stereo not given in full)
[1]
  outcome: inactive
[3]
  Potency: inactive
[12]
  Potency: inactive
[13]
  Potency: inactive
[4]
  Potency: inactive
[7]
  Potency: inactive
[8]
  Potency: 10 µM (active)
[14]
  outcome: inactive

## NC(C(=O)O)c1cc(=O)[nH]o1 (stereo not given)
[1]
  outcome: inactive
[3]
  Potency: inactive
[12]
  Potency: inactive
[13]
  Potency: inactive
[4]
  Potency: inactive
[5]
  Potency: inactive
[6]
  Potency: inactive
[7]
  Potency: inactive
[8]
  Potency: inactive
[9]
  Potency: inactive
[14]
  outcome: inactive

## COc1cc(CC(C)N)c(OC)cc1I (stereo not given)
[1]
  outcome: inactive
[2]
  Potency: inactive
[3]
  Potency: inactive
[13]
  Potency: 10 µM (active)
[4]
  Potency: 6.31 µM (active)
[5]
  Potency: inactive
[6]
  Potency: inactive
[8]
  Potency: 4.47 µM (active)
[9]
  Potency: inactive

## CC(=O)NBr
[10]
  outcome: inactive
[15]
  outcome: inactive
[11]
  outcome: inactive
[1]
  outcome: inactive
[2]
  Potency: inactive
[3]
  Potency: inactive
[12]
  Potency: inactive
[13]
  Potency: inactive
[4]
  Potency: inactive
[5]
  Potency: inactive
[6]
  Potency: inactive
[7]
  Potency: inactive
[8]
  Potency: inactive
[9]
  Potency: inactive
[14]
  outcome: inactive

## COc1ccc2c(c1)[C@@]13CCCC[C@H]1[C@@H](C2)NCC3
[1]
  outcome: inactive
[3]
  Potency: inactive
[12]
  Potency: inactive
[13]
  Potency: 3.55 µM (active)
[4]
  Potency: 7.08 µM (active)
[8]
  Potency: 1.12 µM (active)
[9]
  Potency: 11.2 µM (active)

## CC(C)(C)c1o[nH]c(=O)c1CC(N)C(=O)O (stereo not given)
[1]
  outcome: inactive
[2]
  Potency: inactive
[3]
  Potency: inactive
[13]
  Potency: inactive
[4]
  Potency: inactive
[5]
  Potency: inactive
[6]
  Potency: inactive
[7]
  Potency: inactive
[9]
  Potency: inactive
[14]
  outcome: inactive

## C[Se]C[C@H](N)C(=O)O
[1]
  outcome: inactive
[3]
  Potency: inactive
[12]
  Potency: inactive
[13]
  Potency: inactive
[4]
  Potency: inactive
[5]
  Potency: inactive
[6]
  Potency: inactive
[7]
  Potency: inactive
[8]
  Potency: inactive
[9]
  Potency: inactive

## Cc1sc2ccccc2c1CC1=NCCN1
[10]
  outcome: inactive
[11]
  outcome: inactive
[1]
  outcome: inactive
[2]
  Potency: inactive
[3]
  Potency: inactive
[12]
  Potency: inactive
[4]
  Potency: 14.1 µM (active)
[8]
  Potency: 8.91 µM (active)
[14]
  outcome: inactive

## O=S1(=O)N(CCN2CC=C(c3c[nH]c4cc(F)ccc34)CC2)c2cccc3c2N1CCC3
[10]
  outcome: inactive
[15]
  outcome: inactive
[11]
  outcome: inactive
[1]
  outcome: inactive
[2]
  Potency: inactive
[3]
  Potency: inactive
[13]
  Potency: 1.41 µM (active)
[4]
  Potency: 1.41 µM (active)
[5]
  Potency: 0.501 µM (active)
[6]
  Potency: 1.26 µM (active)
[7]
  Potency: 2 µM (active)
[8]
  Potency: 1 µM (active)
[9]
  Potency: 1.26 µM (active)
